Compounds with a hit are over-represented: about 7.1% of the library has one in this group of screens.
S2 tox – viability counter-screen for ATXN expression inhibitors; S2 cells (HEK-293 line with an ATXN2-luciferase reporter) viability, CellTiter-Fluor protease fluorescence, 24 h; Potency, µM (series often up to 56.7 µM), usual class: cytotoxic; hit rate 0.49% among 400,000; AID 651635; also: potency is read from the fitted curve at half-maximal effect; nearly all actives have a fitted effect of over 40% in size
MCF10A rerep – DNA re-replication induction in MCF 10a cells. Potency, µM (doses to about 46.1 µM), inactives show top-dose activity, positive = re-replication, actives largely listed as activators. AID 624296. MCF 10A DNA re-replication, Hoechst nuclear intensity, 48 h. hit rate 2.9% among 350,000; also: potency is read from the fitted curve at half-maximal effect; % of control where 0% means no effect; nearly all actives have a fitted effect of over 50% in size
PINK1 expr mod – PINK1 expression modulation. hit rate 0.2% among 410,000. PINK1 immunofluorescence, high-content cytometry, 24 h. AID 624263. Potency, µM (series often up to 76.6 µM), for the others: at the top dose activation (PINK1 increase), actives largely listed as activators; active = well fitted activation curve with a large enough effect; inconclusive = small, poorly fitted or top-dose-only effect; cell line not stated here; also: potency is read from the fitted curve at half-maximal effect; % of control where 0% means no effect; nearly all actives have a fitted effect of over 65% in size
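Cells are seeded, rested 12 hours, then given compound at five concentrations or DMSO for 24 hours. After fixation, blocking and antibody staining, PINK1 amount and mitochondrial localization are scored; CCCP serves as control.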
IL-1B inflam inh – inhibitors of inflammasome signaling (IL-1 beta secretion) | hit rate 4.7% among 360,000 | THP-1 LPS/ATP IL-1B secretion, AlphaLISA, 16 h; hits give low values | activity change, % at 57.5 µM; in the data active = activity change below about -50%; inconclusive = mostly about -30% to -49%; also: % is scaled to controls: 0 for no effect and ±100 for the full control effect
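THP-1 cells pretreated 1 hr with compounds (up to 57.5 uM final), then stimulated with LPS (250 ng/mL final) plus ATP (1.25 mM final); secreted IL-1B measured by AlphaLISA after 16 hr, decreased signal indicating inhibition.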
ATXN2 expr inh – inhibitors of ATXN2 expression. HEK-293 ATXN2-luciferase reporter, luminescence, 24 h. Potency, µM (top dose mostly 57 µM), without a hit: at the top dose activity change, negative = inhibition, actives largely listed as inhibitors. hit rate 0.72% among 360,000; also: potency is read from the fitted curve at half-maximal effect; % is scaled to controls: 0 for no effect and ±100 for the full control effect; nearly all actives have a fitted effect of over 55% in size
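qHTS (up to 57 uM final) was run with 24 h compound exposure of reporter cells at 37 °C. Each well was multiplexed: SteadyGlo luminescence measured ATXN2-luciferase expression after a fluorogenic Gly-Phe-AFC viability readout (25 uM final).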
SW480 rereplic – DNA re-replication induction in SW480 cells; SW480 DNA re-replication, Hoechst DNA content imaging, 48 h; Potency, µM (top dose mostly 46.1 µM), for inactives: top-dose re-replication activation, hits mostly activators; hit rate 1.8% among 340,000; AID 624297; also: potency is read from the fitted curve at half-maximal effect; % of control where 0% means no effect; nearly all actives have a fitted effect of over 55% in size
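SW480 cells exposed to compounds for 48 hr at 37 C, 5% CO2, then Hoechst-stained 40 min. Nuclear DNA content imaged by fluorescence scanning (405 nm excitation, 500-530 nm emission); re-replication scored as increased high-intensity nuclei.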
The depositor's hits bear a star; i = inactive; u = inconclusive; x = no result given; [ ] = remark or other dose. Unless noted, calls follow the shape of the dose curve; as a rule, active = well fitted curve in the direction sought with a large enough effect; inconclusive = small, poorly fitted or top-dose-only effect, or another doubt; inactive = no such curve, though single readings can be large; an effect the other way counts as inactive or inconclusive.

SMILES | S2 tox | MCF10A rerep | PINK1 expr mod | IL-1B inflam inh | ATXN2 expr inh | SW480 rereplic
O=C(Nc1ccc2nc3n(c(=O)c2c1)CCCCC3)c1cc([N+](=O)[O-])ccc1F | x | 14.6µM* | -1.5% | -93.4* | u | 16.4µM*
Cc1cc(OCC(=O)Nc2ccncc2)ccc1Cl | i | -0.2% | 1.9% | -6.3 | -12.9% | 1.8%
COc1ccc2nc(C)cc(N3CCN(c4ccccc4)CC3)c2c1 | i | -9.2% | 0.1% | -64.6* | -36.2% | 6.2%
Cc1cc(C(F)(F)F)c2c(N)c(C(=O)NCc3ccc(Cl)cc3)sc2n1 | i | x | 2.0% | u | 7.4% | x
Cc1c(N2C(=O)/C(=C3/C(=O)N(C)c4ccccc43)SC2=S)c(=O)n(-c2ccccc2)n1C | i | -3.0% | 4.4%[38.3 µM] | 10.8 | -5.8% | 0.3%
O=C(Nc1ccc(N2CCN(C(=O)c3ccc(Cl)cc3)CC2)cc1)c1ccc([N+](=O)[O-])o1 | u | u | -0.3% | -106.7* | -8.3%[11.3 µM] | u
FC(F)(F)c1cc(-c2ccccc2)nc(NC2CCCC2)n1 | i | 7.31µM* | 10.8% | 19.2 | -26.0% | 12.2%
CC(C(=O)NCCN1C(=O)S/C(=C\c2cccnc2)C1=O)N1C(=O)c2ccccc2C1=O (configuration not stated) | i | 0.8% | -0.2% | 5.5 | 3.7% | -0.6%
NC(=O)c1ccsc1NC(=O)c1ccc2c(c1)CCCC2 | u | 29.0% | 6.0% | -55.3* | 70.2% | -7.4%
Cc1cc(=O)oc2c1ccc1oc(/C(=N/O)c3ccccc3)c(C)c12 | i | u | 1.3% | -74.1* | u | -5.8%
CCc1cc(=S)n2c([nH]c3ccccc32)c1C#N | x | u | 15.8µM* | 0.0 | u | u
CN(c1ccccc1)S(=O)(=O)c1cccc(NC(=O)c2cc(=O)c3ccccc3o2)c1 | u | 25.9µM* | 0.7% | -52.3* | 12.6µM* | -0.5%
COc1ccccc1/C=C/C(=O)/C=C/c1ccccc1O | u | 10.3µM* | 0.8% | -98.3* | u | u
CCOc1cc(CNC(=O)c2ccc3nc(C(C)C)oc3c2)cc(OCC)c1OCC | i | x | 1.2% | x | 2.9% | x
Oc1ccc(Cl)cc1/C=C/c1ccc2cccc(O)c2n1 | u | u | -0.9% | 5.6 | -19.9% | 20.6µM*
Cc1cnc(CNC(=O)c2c3n(c(C)cc2=O)-c2ccccc2SC(c2ccsc2)C3)cn1 (configuration not stated) | i | x | 0.8% | x | x | x
CSc1nc(C(=O)NCc2nc(-c3cccc(NC(=O)c4ccccn4)c3)oc2C)cs1 | x | x | 0.3% | x | x | x
N#Cc1c(N)nc(Sc2ccc(Cl)cc2)c(C#N)c1-c1ccccc1Cl | u | u | 9.4% | -96.2* | -15.0% | u
COc1ccc(C(=O)Nc2cc(C)c(O)c(-c3nc4ccccc4s3)c2)cc1OC | i | x | -0.3% | x | 0.8% | x
CCOC(=O)c1c(NC(=O)/C=C/C(=O)O)sc(C)c1-c1ccc(Cl)cc1 | u | 2.91µM* | -2.1% | -71.3* | u | 4.4%
Cc1ccc(C2c3[nH]c4ccccc4c3CCN2C(=O)CCc2ccccc2)cc1 (configuration not stated) | x | x | 0.0% | x | x | x
Nc1nonc1-n1nnc(C(=O)N/N=C/C=C/c2ccccc2)c1CSC1=NCCS1 | u | u | -0.9% | -89.8* | -11.6% | u
CC(C)(C)NC(=O)C(c1ccc(-c2ccccc2)cc1)N(C[C@H]1CC[C@@H]([C@@H]2CC[C@H](CO)O2)O1)C(=O)c1ccc(C(C)(C)C)cc1 (some centres not stated) | 20µM* | u | 0.6% | u | -28.1% | 17.4%
CCOc1ccccc1-n1nnc(-c2nc(-c3ccccc3C)no2)c1C | x | x | 0.2% | x | x | x
NC(=S)N/N=C1/CCSc2ccc3ccccc3c21 | i | u | -1.2% | -94.8* | -19.4% | -3.3%
SMILES | S2 tox | MCF10A rerep | PINK1 expr mod | IL-1B inflam inh | ATXN2 expr inh | SW480 rereplic
COc1ccc(C2=NOC(COc3ccc4c(C)cc(=O)oc4c3)C2)c(OC)c1 (configuration not stated) | u | 25.9µM* | 4.1% | 0.3 | -24.0% | 11.6µM*
NC(Cc1ccc(C(F)(F)F)cc1)c1csc(Nc2ccc(C(=O)NCc3ccco3)cn2)n1 (configuration not stated) | 22.4µM* | x | 0.6% | -13.2 | 12.6µM* | x
C=C1C(=O)[C@]23C[C@H]1CC[C@H]2[C@]1(C)[C@@H](O)CC[C@@](C)(C(=O)O)[C@H]1C[C@@H]3O | x | x | 2.5% | -75.2* | u | x
COc1ccc(CNCc2cccc(C)c2)cc1 | i | u | 1.6% | -10.9 | 5.3% | -1.0%
COc1ccc(CNC(=O)c2cccc3c(-c4cccc(C(N)=O)c4)coc23)cc1OC | 17.8µM* | x | 0.2% | 52.1 | 31.6µM* | x
CN1C(=O)/C(=C\C(=O)c2cccs2)c2ccccc21 | u | u | -1.8% | -103.1* | u | -71.4%
COc1ccc(Cl)cc1NCc1nnc2n1CCCCC2 | i | x | -5.6% | x | 14.1% | x
Cc1ccc(Cl)cc1N1CCN(C(=O)Cn2cnc3sc(C)c(S(=O)(=O)N4CCC(C)CC4)c3c2=O)CC1 | u | x | 2.5% | x | 11.3% | x
CC/C(=N\Nc1ccc([N+](=O)[O-])cc1)c1ccccc1 | i | 16.4µM* | u | -51.0* | -9.1% | u
Cc1cc(C)c2oc(-c3cccc(NC(=O)c4ccc(-c5cccc([N+](=O)[O-])c5)o4)c3)nc2c1 | i | x | -0.5% | x | 1.6% | x
CN1CCN(NC(=O)c2cc(-c3ccc(Cl)s3)nc3ccccc23)CC1 | i | 14.6µM* | -0.2% | -2.7 | u | 16.4µM*
CCCOc1ccc(/C=N/Nc2ccc(C(=O)O)cc2)c(OCCC)c1 | i | 7.31µM* | 9.0% | u | 8.7% | u
CC(=O)OC1CCC23CC1(C)CCC2C(C)(C)CC3OC(C)=O (configuration not stated) | x | x | 0.1% | x | x | x
COc1cc(-c2coc3c(C(=O)Nc4ccc(C(C)C)cc4)cccc23)ccc1O | i | x | 7.8% | 14.2 | -15.6% | x
O=[N+]([O-])c1ccc(NN=Cc2ccc(O)cc2)nc1 | i | 22.9% | 5.3% | -3.5 | 12.4% | 7.0%
CC(=O)Oc1ccc(N(C(C)=O)S(=O)(=O)c2cccs2)c2ccccc12 | u | u | 7.3%[38.3 µM] | 154.2 | 25.1µM* | u
